High-throughput results from PubChem BioAssay.
Compounds with a hit are over-represented: about 11% of the library has one in this group of screens.
HEK cytotox: kills HEK 293 cells; HEK 293 viability, ATP luminescence (CellTiter-Glo), 48-72 h; Potency, µM (series often up to 115 µM), for inactives: at the top dose activity change, negative = cytotoxicity, usual class: inhibitors; 6.6% of 94,000 active; AID 1345083; further: on the % scale 0 is the no-effect control and ±100 the full control effect; nearly all actives have a fitted effect of over 60% in size
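Cytotoxicity was scored by loss of ATP-coupled luminescence (CellTiter-Glo) in HEK 293 cells. Compound treatment ran 48 or 72 hr at 37 degree Celsius, 5% CO2, 95% humidity.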
NIH3T3 tox: kills NIH 3T3 cells; NIH 3T3 viability, CellTiter-Glo ATP luminescence, 48-72 h; Potency, µM (titrated, usually from 96.7 µM), for inactives: at the highest dose activity change, negative = cytotoxicity, hits mostly inhibitors; 4.3% of 94,000 active; further: on the % scale 0 is the no-effect control and ±100 the full control effect; nearly all actives have a fitted effect of over 55% in size
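Cells were seeded at 400 per well, treated with pin-transferred compound, and kept 48 or 72 hr at 37 °C before CellTiter-Glo addition and luminescence imaging of cellular ATP.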
FLuc inh-1: Photinus pyralis luciferase inhibition; purified P. pyralis luciferase, luminescence, biochemical; P08659; Potency, µM (series often up to 115 µM), hits mostly inhibitors; 2.5% of 76,000 active; AID 1347043; further: on the % scale 0 is the no-effect control and ±100 the full control effect; nearly all actives have a fitted effect of over 65% in size
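FLuc 10nM, D-luciferin 10uM, ATP 10uM, Mg acetate 10mM, Tris acetate pH 7.5, Tween/BSA; cpd qHTS; enzyme added last; CCD luminescence.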
NPR1 antag: antagonists of human natriuretic peptide receptor Npr1; P16066; 1.6% of 76,000 active; HEK293 hNpr1 GloSensor cGMP, ANP-stimulated luminescence; Potency, µM (doses to about 46.3 µM), for inactives: at the top dose activity change, negative = inhibition, usual class: inhibitors; calls by dose curve; further: on the % scale 0 is the no-effect control and ±100 the full control effect; nearly all actives have a fitted effect of over 60% in size
Target sequence (P16066 whole entry, looked up): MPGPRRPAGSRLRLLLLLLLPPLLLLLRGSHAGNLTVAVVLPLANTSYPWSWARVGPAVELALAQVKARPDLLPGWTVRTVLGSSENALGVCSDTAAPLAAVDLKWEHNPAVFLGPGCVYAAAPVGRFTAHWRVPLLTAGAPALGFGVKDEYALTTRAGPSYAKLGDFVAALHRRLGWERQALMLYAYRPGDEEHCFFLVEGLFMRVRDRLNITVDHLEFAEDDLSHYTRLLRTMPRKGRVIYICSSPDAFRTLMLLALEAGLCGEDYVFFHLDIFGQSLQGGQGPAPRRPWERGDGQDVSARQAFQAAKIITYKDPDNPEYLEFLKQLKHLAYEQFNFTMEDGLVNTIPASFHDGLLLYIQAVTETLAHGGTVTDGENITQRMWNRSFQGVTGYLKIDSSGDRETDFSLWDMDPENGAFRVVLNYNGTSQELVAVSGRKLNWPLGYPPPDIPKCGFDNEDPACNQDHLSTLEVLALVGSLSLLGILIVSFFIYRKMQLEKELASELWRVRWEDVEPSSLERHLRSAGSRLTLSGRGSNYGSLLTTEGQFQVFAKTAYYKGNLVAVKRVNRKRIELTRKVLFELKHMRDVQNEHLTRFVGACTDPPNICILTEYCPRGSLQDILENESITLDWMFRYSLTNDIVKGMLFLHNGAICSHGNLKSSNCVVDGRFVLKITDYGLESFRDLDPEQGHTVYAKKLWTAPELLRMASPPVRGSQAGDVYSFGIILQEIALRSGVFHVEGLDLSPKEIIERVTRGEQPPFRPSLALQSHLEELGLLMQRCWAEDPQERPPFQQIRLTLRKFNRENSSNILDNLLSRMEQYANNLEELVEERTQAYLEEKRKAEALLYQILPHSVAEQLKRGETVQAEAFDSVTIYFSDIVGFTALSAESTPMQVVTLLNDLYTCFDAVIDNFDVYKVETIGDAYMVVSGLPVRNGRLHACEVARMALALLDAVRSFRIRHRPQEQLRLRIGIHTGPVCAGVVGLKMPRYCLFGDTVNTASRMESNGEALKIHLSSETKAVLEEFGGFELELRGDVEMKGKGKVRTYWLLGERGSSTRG
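HEK293 cells stably expressing human Npr1 and cGMP GloSensor pGS-40F, loaded 2 h with 2% GloSensor reagent, given compound 30 min at room temperature. Luminescence read before and 20 min after 0.1 nM hNppA.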
FLuc SDR no ATP: stabilizes firefly luciferase without ATP. Purified FLuc-C-HiBiT, Nano-Glo HiBiT luminescence, no ATP. 7.8% of 1,300 active. Potency, µM (titrated, usually from 32.7 µM), for the others: at the top dose activation (signal gain), usual class: activators. AID 1963318. shares compounds with FLuc inh-1; further: nearly all actives have a fitted effect of over 55% in size
FLuc SDR ATP: firefly luciferase binding stabilization, ATP added; shares compounds with FLuc inh-1; purified FLuc-C-HiBiT + ATP, HiBiT complementation luminescence; Potency, µM (series often up to 32.7 µM), inactives show at the highest dose activation (gain of signal), actives largely listed as activators; 8.7% of 1,300 active;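 further: signal reports ligand binding via conformational change of the enzyme rather than luciferase catalysis; % of control where 0% means no effect; nearly all actives have a fitted effect of over 55% in size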
FLuc inh-2: inhibitors of firefly luciferase enzymatic activity. shares compounds with FLuc inh-1. purified FLuc-C-HiBiT enzyme, luciferin luminescence. Potency, µM (titrated, usually from 32.7 µM), without a hit: top-dose activity change, negative = inhibition, most hits filed as inhibitors. 42% of 1,300 active. AID 1963320; further: on the % scale 0 is the no-effect control and ±100 the full control effect; nearly all actives have a fitted effect of over 70% in size
Active calls of the source: *; [ ] = another dose, or the depositor's remark. Unless noted, the call rests on the fitted dose curve; in most records, active means well fitted curve in the direction sought with a large enough effect; inconclusive means small, poorly fitted or top-dose-only effect, or another doubt; inactive means no such curve, though single readings can be large; an effect the other way counts as inactive or inconclusive. Potency means the concentration at half of the fitted maximal effect.

How did CCn1ncc(NC(=O)Cn2ncc3cc(-c4cccc(F)c4F)ccc32)n1 do in these assays?
HEK cytotox: -66.8%; NIH3T3 tox: -54.0%; FLuc inh-1: inconclusive; NPR1 antag: inconclusive

How did O=C(O)c1cccc2c1CCN2C(=O)c1ccccc1 do in these assays?
HEK cytotox: -25.8%; NIH3T3 tox: -7.5%; FLuc inh-1: 2.51µM*; NPR1 antag: -28.2%; FLuc SDR no ATP: 14.8%; FLuc SDR ATP: inconclusive; FLuc inh-2: 3.94µM*

Results for CCCCCC(=O)N1CC(=O)N(Cc2c(OC)cccc2OC)CC(O)C1 (centres undefined) ?
HEK cytotox: inconclusive; NIH3T3 tox: -25.9%

Results for CCCCCNC(=O)CNC(=O)c1cccc(-c2ccsc2)c1 ?
HEK cytotox: -21.4%; NIH3T3 tox: -31.4%

What do the screens show for `O=C(NCc1cccs1)c1noc(-c2ccc(F)cc2)n1`?
HEK cytotox: inconclusive; NIH3T3 tox: inconclusive; FLuc inh-1: inconclusive; NPR1 antag: -2.4%

What do the screens show for `COCCCn1c(=O)c(C(=O)N2CCN(C(=O)C3CC3)CC2)nc2cccnc21`?
HEK cytotox: -0.2%; NIH3T3 tox: -6.8%

How did COc1ccc(NC(=O)Cn2c(SCc3ccc(C)cc3)nc3cccnc32)cc1OC do in these assays?
FLuc SDR no ATP: 1.4µM*; FLuc SDR ATP: inconclusive; FLuc inh-2: 0.7µM*

Results for COc1ccc(OC2CCN(C(C)=O)CC2)c(C(=O)NCc2csc(C(C)C)n2)c1 ?
HEK cytotox: 3.2%; NIH3T3 tox: inactive; FLuc inh-1: inactive; NPR1 antag: 8.0%

Results for CC(C)NC(=O)c1ccc2nnc(-c3ccc(Cl)cc3)n2c1 ?
HEK cytotox: 3.8%[172 µM]; NIH3T3 tox: -9.4%[138 µM]

What do the screens show for `COc1cccc(N2C(=O)NC(=NC3CCCC3)C23CCCN(Cc2cccnc2)C3)c1` (centres undefined)?
HEK cytotox: -15.6%; NIH3T3 tox: inconclusive

Results for Cc1ccc2oc([C@H]3CCN(Cc4cccs4)C3)nc2c1 ?
HEK cytotox: 100µM*; NIH3T3 tox: inconclusive; FLuc inh-1: 10µM*; NPR1 antag: -22.5%[70.6 µM]; FLuc SDR no ATP: 17.7%[49.3 µM]; FLuc SDR ATP: 16.4%[49.3 µM]; FLuc inh-2: inconclusive

How did Cc1cccc(-n2ncc3c(N4CCCC(C)C4)ncnc32)c1 (centres undefined) do in these assays?
FLuc SDR no ATP: 3.94µM*; FLuc SDR ATP: inconclusive; FLuc inh-2: 0.7µM*

Results for COc1ccc(OC)c(CN2CCOc3ccc(C(=O)NCc4ccc(C)cc4)cc3C2)c1 ?
HEK cytotox: inconclusive; NIH3T3 tox: inconclusive; FLuc inh-1: inactive; NPR1 antag: -14.8%; FLuc SDR no ATP: 13.1%; FLuc SDR ATP: 9.4%; FLuc inh-2: -1.0%

How did CN(C)c1cccc(NC(=O)Cc2c[nH]c3ncc(-c4ccccc4)cc23)c1 do in these assays?
HEK cytotox: inconclusive; NIH3T3 tox: inconclusive; FLuc inh-1: inactive; NPR1 antag: inconclusive

Results for CCCc1ccc(OCc2ccc(C(=O)Nc3ccccc3C(=O)OC)o2)cc1 ?
FLuc SDR no ATP: 11.7%; FLuc SDR ATP: inconclusive; FLuc inh-2: inconclusive

How did O=C(NCC1CCCN(C(=O)N2CCCC2)C1)c1ccc(-c2ccccc2)cc1 (centres undefined) do in these assays?
HEK cytotox: inconclusive; NIH3T3 tox: inconclusive; FLuc inh-1: 7.94µM*; NPR1 antag: -1.9%; FLuc SDR no ATP: 18.6%; FLuc SDR ATP: 11.4%; FLuc inh-2: inconclusive

How did Cc1cccc(C(=O)N2CCC(Cc3nncn3CC3CC3)CC2)c1 do in these assays?
HEK cytotox: -7.6%; NIH3T3 tox: -25.2%; FLuc inh-1: inactive; NPR1 antag: -6.3%

What do the screens show for `COc1ccc(-c2cnc3n[nH]c(-c4sccc4C)c3n2)cc1`?
HEK cytotox: inconclusive; NIH3T3 tox: inconclusive; FLuc inh-1: inactive; NPR1 antag: -9.2%[70.6 µM]

What do the screens show for `Cc1cc(NC(=O)c2ccc(CN3CC[C@H](O)C3)cc2)ccc1F`?
HEK cytotox: inconclusive; NIH3T3 tox: inconclusive; FLuc inh-1: 0.891µM*; NPR1 antag: 10µM*; FLuc SDR no ATP: inconclusive; FLuc SDR ATP: inconclusive; FLuc inh-2: 1.97µM*

How did O=C1C[C@H]2CC[C@@H](CN1)N2Cc1ccc(OCc2ccccc2)cc1 do in these assays?
HEK cytotox: inconclusive; NIH3T3 tox: inconclusive; FLuc inh-1: 11.2µM*; NPR1 antag: inconclusive; FLuc SDR no ATP: 12.9%; FLuc SDR ATP: 11.0%; FLuc inh-2: inconclusive

How did OC1(c2csc(CN3CCc4ccccc4C3)n2)CCN(CC2CCCCC2)CC1 do in these assays?
HEK cytotox: inconclusive; NIH3T3 tox: inconclusive; FLuc inh-1: inactive; NPR1 antag: 5.9%[70.6 µM]

How did Cc1ccc(OCC(=O)N2CC(Oc3ccc(-c4noc(-c5ccccc5)n4)cc3)C2)cc1 do in these assays?
HEK cytotox: -2.0%; NIH3T3 tox: -29.1%

How did COc1ccc(CN2CCOc3ccc(C(=O)NCc4ccc(C)cc4)cc3C2)cc1OC do in these assays?
HEK cytotox: inconclusive; NIH3T3 tox: inconclusive; FLuc inh-1: inactive; NPR1 antag: -13.0%

Results for Cc1ccc(Cl)cc1-n1ncc2c(N3CCC(C)CC3)ncnc21 ?
FLuc SDR no ATP: 12.6%; FLuc SDR ATP: 8.0%; FLuc inh-2: -8.0%

How did Cc1cc(C)c(S(=O)(=O)N2CCCC(Cn3cc(CO)nn3)C2)c(C)c1 (centres undefined) do in these assays?
HEK cytotox: -22.3%; NIH3T3 tox: -27.5%; FLuc inh-1: inactive; NPR1 antag: 11.7%

How did Cn1ncc2c(C(=O)NCC(F)(F)F)cc(-c3cccc(C(F)(F)F)c3)nc21 do in these assays?
HEK cytotox: -19.2%; NIH3T3 tox: -15.3%
